Screening data from PubChem.
Hits are enriched below; roughly 4% of the tested compounds scored in any of these assays.
aDG glyco up: alpha-DG glycosylation activation | 0.22% of 360,000 active | Pro5-aDG cells, alpha-DG glycosylation AlphaScreen (IIH6); 0% Pro5, 100% B10-LARGE cell signal | activation, % at 10 µM | AID 624168;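 active = activation of at least 8% versus controls, or a plate z-score of at least 8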;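 note: Pro5 are CHO cells carrying HIG-tagged alpha-DG that lacks glycosylation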
ADAM17 inh: inhibits human ADAM17; 0.83% of 370,000 active; P78536; AID 720648; recombinant ADAM17, EDANS/DABCYL FRET peptide cleavage; inhibition, % at 6.95 µM;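 active = inhibition above the mean of compounds lying between control limits plus 3 SD, set per campaign, cut at about 8.5% in these data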
GRIN3A LBD mod: modulates the human NR3A ligand-binding domain; NR3A LBD differential scanning fluorimetry, Tm shift; 0% = protein alone, 100% = glycine-bound protein; Tm shift relative to glycine control, % at 25 µM; 2.5% of 340,000 active; AID 1259313;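 active = melting temperature shift of at least 10% of the positive control shift, at one fixed dose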
FAS-TE inh: blocks the thioesterase domain of human fatty acid synthase. P49327. recombinant FAS-TE, OMFH fluorogenic substrate, fluorescence endpoint. inhibition, % at 15 µM. 0.67% of 360,000 active. AID 602261;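 active = compounds whose normalised, plate-corrected inhibition of enzyme fluorescence in the single-dose primary screen is 50% or more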
ADAM10 inh: inhibitors of human ADAM10. inhibition, % at 7 µM. O14672. 0.62% of 370,000 active. recombinant ADAM10, EDANS/DABCYL FRET peptide cleavage, 3 h. AID 720582;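 active = inhibition above a per-campaign cutoff equal to the mean of compounds falling between control-based bounds plus 3 SD, cut at about 20% in these data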
Target sequence (O14672 214-748 limits assumed): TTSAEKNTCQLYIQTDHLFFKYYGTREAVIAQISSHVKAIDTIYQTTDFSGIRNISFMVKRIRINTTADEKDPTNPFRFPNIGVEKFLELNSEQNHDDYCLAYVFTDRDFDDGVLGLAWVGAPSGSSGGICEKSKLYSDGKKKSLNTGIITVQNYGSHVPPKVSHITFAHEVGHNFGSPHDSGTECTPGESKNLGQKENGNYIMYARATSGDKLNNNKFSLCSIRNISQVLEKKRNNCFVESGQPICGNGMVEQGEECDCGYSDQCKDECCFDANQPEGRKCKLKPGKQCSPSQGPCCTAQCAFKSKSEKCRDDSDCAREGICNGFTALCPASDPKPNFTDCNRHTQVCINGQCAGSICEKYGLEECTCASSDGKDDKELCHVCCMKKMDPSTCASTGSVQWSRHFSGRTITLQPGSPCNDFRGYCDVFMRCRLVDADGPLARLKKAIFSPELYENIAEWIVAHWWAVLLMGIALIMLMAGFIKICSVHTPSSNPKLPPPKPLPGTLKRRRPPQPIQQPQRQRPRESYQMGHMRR
ADAM10 ctr: counter-screen for ADAM17 exosite inhibitors: inhibitors of human ADAM10; 47% of 2,900 active; inhibition, % at 6.95 µM; recombinant ADAM10, EDANS/DABCYL FRET peptide cleavage, 3 h; shares compounds with ADAM17 inh;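 active = mean inhibition over the triplicate runs exceeds the activity threshold set in the earlier primary screen, cut at about 20% in these data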
ADAM17 confirm: human ADAM17 inhibition, confirmation. shares compounds with ADAM17 inh. inhibition, % at 6.95 µM. 65% of 2,900 active. recombinant ADAM17, EDANS/DABCYL QFRET peptide cleavage. AID 743257;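 active = mean inhibition across replicates above the hit cutoff set in the primary screen, cut at about 8.5% in these data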
Numbers stand for hits; i = inactive; nt = no result given.

SMILES	aDG glyco up	ADAM17 inh	GRIN3A LBD mod	FAS-TE inh	ADAM10 inh	ADAM10 ctr	ADAM17 confirm
Cc1ccc(-c2nn(Cc3ccccc3)cc2C(=O)N2CCN(c3ccccn3)CC2)cc1	i	i	i	i	i	nt	nt
O=C(Nc1ccccc1Cl)C1C2CCC3C(CCC21)C3(Cl)Cl (stereo not given)	i	i	i	i	i	nt	nt
Cc1ccc(NC(=O)CN2C(=O)NC(Cc3c[nH]c4ccccc34)C2=O)cc1S(=O)(=O)N1CCCCC1 (stereo not given)	i	11	12	i	i	22	14
Cc1ccc(S(=O)(=O)N2C[C@H]3C(=O)C[C@@H](c4ccccc4)N(S(=O)(=O)c4ccccc4C)[C@H]3C[C@H]2c2ccccc2)cc1	i	11	nt	i	i	22	9.9
COc1ccc(N2CCN(C(=O)CCC(=O)N3CCOc4ccc(Cl)cc43)CC2)cc1	i	11	i	i	i	29	i
O=C(O)CCCCCNc1nc(-c2ccccc2)nc2ccccc12	i	i	i	i	i	nt	nt
O=C(C(=O)N1CCN(C/C=C/c2ccccc2)CC1)c1ccccc1	i	i	nt	nt	i	nt	nt
C[C@H]1CN([C@@H](C)CO)C(=O)CCCn2nncc2CO[C@H]1CN(C)S(=O)(=O)c1ccccc1F	i	i	nt	i	i	nt	nt
O=C(CSc1n[nH]c(-c2cccs2)n1)NCc1cccs1	i	i	i	i	i	nt	nt
Cc1cn(CCC(=O)Nc2ccccc2N2CCOCC2)c2ccccc12	i	8.9	i	i	i	24.8	12.0
CCOC(=O)C1=C(O)/C(=C\c2cccs2)N=C1C	i	10.0	i	i	i	i	i
CCOc1ccc(S(=O)(=O)n2c(C)nc3ccccc32)cc1	i	i	i	i	i	nt	nt
CCc1nnc(NC(=O)c2ccc(OC)cc2)s1	i	i	i	i	i	nt	nt
O=C(Nc1ccccc1)C1C2CCC3C(CCC21)C3(Cl)Cl (stereo not given)	i	8.8	i	i	i	i	9.6
O=C(COc1ccc(Cl)cc1Cl)NCCCCc1ccccc1	i	18	i	i	i	31	13
COc1ccc(CNC(=O)CCCCCNc2nc(=S)[nH]c3ccccc23)cc1	i	i	i	i	i	nt	nt
O=C(NCc1cccc(F)c1)c1cccc2c1C(=O)c1ccc(N3CCCC3)cc1S2(=O)=O	i	nt	i	i	nt	nt	nt
COc1ccccc1NC(=O)Nc1nc(CC(=O)N2CCN(c3ccc(F)cc3)CC2)cs1	i	9.8	i	i	i	24	16
Cc1cc(C)cc(NC(=S)N(Cc2ccc(Br)cc2)Cc2ccc(C(=O)O)cc2)c1	i	i	i	i	i	nt	nt
COc1ccc(NC(=O)O/N=C/c2ccc(Br)cc2)cc1	i	10	34	i	i	i	i
CCc1cc(/C(Cc2ccc3ccccc3n2)=N\O)c(O)cc1O	i	9.2	29	i	i	30	22
CC1COCC(C)N1S(=O)(=O)c1ccc2c(c1)CCN2C(=O)C1CCC1 (stereo not given)	nt	i	nt	nt	i	nt	nt
Cc1ccc(S(=O)(=O)CNC(=S)c2cccc(Cl)c2)cc1	i	11.3	i	i	i	48.5	26.1
CC(C)(C)OC(=O)N1CCC[C@H]1c1nnc(SCC(=O)Nc2cccc(Cl)c2)o1	i	i	i	i	i	nt	nt
CCOC(=O)c1sc(NC(=O)c2cccs2)cc1C	i	i	i	i	i	nt	nt
SMILES	aDG glyco up	ADAM17 inh	GRIN3A LBD mod	FAS-TE inh	ADAM10 inh	ADAM10 ctr	ADAM17 confirm
CCN1C(=O)C(CC(=O)Nc2ccc(Br)cc2)N(CCCc2ccccc2)C1=S (stereo not given)	i	9.0	16	i	i	35	20
CCCCCCn1c(=O)n2n(c1=O)[C@@H]1CN(S(=O)(=O)c3ccc(C)cc3)C[C@]1(O)[C@@H](OC(=O)NCc1ccc(OC)c(OC)c1)C2	i	9.8	nt	i	i	23	14
CCN(CC)CCN(C(=O)C1CCCCC1)c1nc2cc3c(cc2s1)OCO3	i	i	i	i	i	nt	nt
COc1ccc(-c2c(C#CC(C)(C)O)c3ccccc3n2C)cc1	i	i	i	i	i	nt	nt
CC1=C(C(=O)N2CCOCC2)CC(CC(=O)NCc2cccc3ccccc23)C(=O)N1Cc1ccc(C(C)(C)C)cc1 (stereo not given)	i	9.0	nt	i	i	i	i
CC(C)(C)[C@@H]1COC(=O)[C@H](Cc2ccc(F)cc2)CC/C=C\C[C@H](CC(=O)N(CCO)Cc2ccccc2)C(=O)N1	i	11	i	i	i	i	i
O=C(Nc1ccc(NC(=O)c2ccco2)c(Cl)c1)c1ccccc1	i	i	i	i	i	nt	nt
CCC(C(=O)Nc1cccc(C(F)(F)F)c1)c1ccccc1 (stereo not given)	i	8.7	i	i	i	19.9	9.4
O=C(N/N=C/c1cc2c(cc1Cl)OCO2)c1ccncc1	i	i	i	i	i	nt	nt
COc1ccc(NC(=O)C2(C)Cc3c(-c4ccccc4)ccnc3O2)cn1 (stereo not given)	i	i	nt	i	i	nt	nt
Cc1ccc(S(=O)(=O)N2C[C@H]3C(=O)C[C@@H](c4cccc(C)c4)N(S(=O)(=O)c4ccc(C)cc4)[C@H]3C[C@H]2c2ccccc2)cc1	i	8.9	nt	i	i	i	i
CCOc1ccc(CN(C)C(=O)c2ccc(S(=O)(=O)N(C)c3ccccc3OC)cc2)cc1	i	18	i	i	i	i	i
O=C(Nc1ccccc1)Nc1cccc(Cl)c1Cl	i	12	i	i	i	i	i
O=C(c1cn(Cc2ccccc2)nc1-c1ccc(Cl)cc1)N1CCN(c2ccccn2)CC1	i	9.5	i	i	i	i	i
O=C(CC(c1ccccc1)c1ccccc1)Nc1ccc2c(c1)OCCO2	i	12	i	i	i	i	14
CC(C)(C)NC(=O)C(c1ccncc1)N(C(=O)Cn1nnc(-c2ccc(F)cc2)n1)c1ccccc1F (stereo not given)	i	i	i	i	i	nt	nt
Cc1ccc(S(=O)(=O)N2[C@H](c3ccccc3)CC(=O)[C@@H]3CN(S(=O)(=O)c4ccccc4C)[C@H](c4ccccc4)C[C@@H]32)cc1	i	i	nt	i	i	nt	nt
CC(C)(C)NC(=O)c1ccc(COCC(F)(F)F)o1	i	i	i	i	i	nt	nt
O=C(CN1C(=O)C2CC=CCC2C1=O)Nc1ccc(S(=O)(=O)NC2=NCCCCC2)cc1 (stereo not given)	i	i	i	i	i	nt	nt
Cc1cc(OCC(=O)NC(Cc2ccc(Cl)cc2)C(=O)O)c2c(C)c(C)c(=O)oc2c1 (stereo not given)	i	i	i	i	i	nt	nt
N=C1/C(=C/c2cccn2CCOc2ccccc2)C(=O)N=C2SC=C(c3ccccc3)N12	i	9.7	23	i	i	i	14
O=C1NC(=O)C(Cc2ccc(Cl)cc2)(c2ccccc2)N1 (stereo not given)	i	40	i	i	i	i	65
Cc1ccccc1OCCC(=O)OCC(=O)Nc1cc(S(=O)(=O)N2CCOCC2)ccc1Cl	i	11	i	i	i	i	i
COc1cc(C2CC(=O)c3c(O)cc(O)cc3O2)ccc1O (stereo not given)	i	i	i	i	i	nt	nt
O=C(c1cc([N+](=O)[O-])ccc1N1CCOCC1)N1CCN(c2ccc([N+](=O)[O-])cc2)CC1	i	i	i	i	i	nt	nt
